Compound activity as filed in PubChem.
A selection: hits, their analogues and other compounds. The true share with any hit is near 6.7%.
Mtb FBA inh: Mtb fructose-bisphosphate aldolase inhibition. P9WQA3. purified M. tuberculosis FBA, fluorescence read-out. inhibition, % at 1 µM. actives 2.3% (n = 360,000). AID 588726;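 further: 0% = vehicle and 100% = reference inhibitor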
Anthrax LF inh2: inhibitors of Bacillus anthracis lethal factor protease; multiplex microsphere protease cleavage assay, LF; inhibition, % at 10 µM; actives 0.12% (n = 360,000); AID 588501; in the data active means inhibition above about 30%; further: plate controls were buffer without enzyme for full effect and enzyme alone for no effect
Target sequence (P15917 whole entry, looked up): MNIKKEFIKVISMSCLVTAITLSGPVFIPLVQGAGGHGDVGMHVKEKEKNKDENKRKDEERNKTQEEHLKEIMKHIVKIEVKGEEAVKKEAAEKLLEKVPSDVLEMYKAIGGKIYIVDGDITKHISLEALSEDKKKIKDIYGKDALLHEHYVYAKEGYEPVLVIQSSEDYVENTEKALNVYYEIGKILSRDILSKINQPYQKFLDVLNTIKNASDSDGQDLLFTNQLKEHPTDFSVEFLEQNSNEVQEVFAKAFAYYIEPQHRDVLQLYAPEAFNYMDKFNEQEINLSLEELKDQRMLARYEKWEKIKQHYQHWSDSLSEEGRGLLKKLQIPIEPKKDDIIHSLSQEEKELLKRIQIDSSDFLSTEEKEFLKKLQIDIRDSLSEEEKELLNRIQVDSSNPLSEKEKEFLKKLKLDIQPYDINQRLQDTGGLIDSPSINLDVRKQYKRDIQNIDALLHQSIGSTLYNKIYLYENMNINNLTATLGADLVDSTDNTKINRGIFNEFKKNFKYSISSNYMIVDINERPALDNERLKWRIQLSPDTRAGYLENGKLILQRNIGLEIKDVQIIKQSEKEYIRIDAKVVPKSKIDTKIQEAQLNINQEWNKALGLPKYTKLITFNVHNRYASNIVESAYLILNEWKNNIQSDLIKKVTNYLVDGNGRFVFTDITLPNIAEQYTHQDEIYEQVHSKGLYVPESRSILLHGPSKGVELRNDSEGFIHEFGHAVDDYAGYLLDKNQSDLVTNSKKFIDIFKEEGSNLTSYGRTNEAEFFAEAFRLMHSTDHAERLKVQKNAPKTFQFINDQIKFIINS
Bead autofluor: flagged as autofluorescent in microsphere protease counterscreen; compound autofluorescence counterscreen, microsphere flow cytometry; stronger effect = higher value; fluorescence intensity (no concentration beside the values); actives 3.1% (n = 360,000); AID 624483; in the data active means fluorescence intensity above about 16000
GDH-TPI counter-1: GDH-TPI coupled enzyme inhibition counter-screen; GDH-TPI coupled enzyme counterscreen, NADH absorbance; inhibition, % at 4.8 µM; actives 1.2% (n = 360,000); in the data active means inhibition above about 30%;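 further: 0% = DMSO wells and 100% = wells lacking the enzyme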
BoNT-F LC inh: BoNT F light chain protease inhibition; actives 0.22% (n = 360,000); inhibition, % at 10 µM; AID 588497; Multiplex microsphere protease cleavage assay, flow cytometry; in the data active means inhibition above about 35%, passing the limit was not always enough; further: plate controls were buffer without enzyme for full effect and enzyme alone for no effect
BoNT-A LC inh2: inhibitors of Botulinum neurotoxin A light chain protease; inhibition, % at 10 µM; multiplex microsphere protease substrate cleavage, flow cytometry; actives 0.17% (n = 360,000); in the data active means inhibition above about 30%; further: plate controls were buffer without enzyme for full effect and enzyme alone for no effect
Mtb FBA inh conf: Mtb FBA inhibition, confirmed. inhibition, % at 1 µM. purified M. tuberculosis FBA, fluorescence read-out. AID 651616. actives 78% (n = 5,600). shares compounds with Mtb FBA inh;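 further: 0% = vehicle wells and 100% = reference inhibitor wells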
GDH-TPI counter-2: inhibits GDH-TPI coupling enzymes, flagging Mtb FBA hits; actives 81% (n = 5,600); shares compounds with Mtb FBA inh; inhibition, % at 1 µM; AID 652141; GDH-TPI coupled enzyme counterscreen, fluorescence; in the data active means inhibition above about 10%
An asterisk follows results filed as active. Unless noted, no stated cut-off is given here; in the data, active means inhibition above about 27%; inactive means the rest.

`CC(C)c1ccc(C(=O)Nc2ccc(CN3CCOCC3)cc2)cc1` gave Mtb FBA inh 69.0*, Anthrax LF inh2 -6.2, Bead autofluor 2847, GDH-TPI counter-1 4.0, BoNT-F LC inh 21.6, BoNT-A LC inh2 -0.8, Mtb FBA inh conf 195.6* and GDH-TPI counter-2 191.3*.
For Cc1oc2cc(O)ccc2c(=O)c1-c1ccccc1 the results were Mtb FBA inh 71.1*, Anthrax LF inh2 -0.3, Bead autofluor 2505, GDH-TPI counter-1 24.1, BoNT-F LC inh -1.5, BoNT-A LC inh2 -0.3, Mtb FBA inh conf 198.7* and GDH-TPI counter-2 161.4*.
CC(C)c1cc(C(C)C)n2nc(N)nc2n1 was read as Mtb FBA inh 18.4, Anthrax LF inh2 -18.4, Bead autofluor 3962, GDH-TPI counter-1 5.6, BoNT-F LC inh inconclusive and BoNT-A LC inh2 -1.8.
`COc1cccc(N2CC(=O)N(NC(=O)c3sc4nc(C)cc(C)c4c3N)CC2=O)c1` gave Mtb FBA inh 54.1*, Anthrax LF inh2 -4.9, Bead autofluor 4446, GDH-TPI counter-1 5.2, BoNT-F LC inh -17.2, BoNT-A LC inh2 0.2, Mtb FBA inh conf active and GDH-TPI counter-2 175.0*.
For Cc1occc(=O)c1OCc1c(F)cccc1Cl the results were Mtb FBA inh -2.2, Anthrax LF inh2 -4.4, Bead autofluor 4664, GDH-TPI counter-1 -7.6, BoNT-F LC inh -3.6 and BoNT-A LC inh2 -1.2.
Screening Cc1c(C(=O)OCC(=O)N2CCCC(C)C2)oc2ccccc12 (stereo unspecified) returned Mtb FBA inh 5.6, Anthrax LF inh2 1.7, Bead autofluor 5678, GDH-TPI counter-1 -7.2, BoNT-F LC inh -1.5 and BoNT-A LC inh2 -2.5.
For COc1ccc(-c2cc3cc(OC)c(OC)cc3c(C)n2)cc1 the results were Mtb FBA inh 47.0*, Anthrax LF inh2 -3.3, Bead autofluor 5042, GDH-TPI counter-1 -5.3, BoNT-F LC inh 0.7, BoNT-A LC inh2 0.4, Mtb FBA inh conf 73.2* and GDH-TPI counter-2 55.0*.
CCCCCCC(=O)Nc1ccc(C(=O)N2CCCC2)cc1 was read as Mtb FBA inh -2.2, Anthrax LF inh2 -5.5, Bead autofluor 11443, GDH-TPI counter-1 -7.4, BoNT-F LC inh -3.5 and BoNT-A LC inh2 -0.5.
Screening Cc1ccc(C(=O)N2CCCC(Nc3cccc(F)c3)C2)cc1N1CCNC1=O (stereo unspecified) returned Mtb FBA inh 0.6, Anthrax LF inh2 1.8, Bead autofluor 4165, GDH-TPI counter-1 4.5, BoNT-F LC inh 3.5 and BoNT-A LC inh2 1.7.
Cc1ccc(C)c(OCC(=O)Nc2nc3ccc([N+](=O)[O-])cc3s2)c1C was read as Mtb FBA inh 53.0*, Anthrax LF inh2 -0.9, Bead autofluor 22520*, GDH-TPI counter-1 20.4, BoNT-F LC inh -1.1, BoNT-A LC inh2 inconclusive, Mtb FBA inh conf 0.8 and GDH-TPI counter-2 -1.1.
Screening CCC1CCCCN1c1ccc([N+](=O)[O-])cc1/C=N/NC(=O)Cn1c2ccccc2c(=O)c2ccccc21 (stereo unspecified) returned Mtb FBA inh 7.5, Anthrax LF inh2 2.2, Bead autofluor 8572, GDH-TPI counter-1 0.0, BoNT-F LC inh -3.8 and BoNT-A LC inh2 0.1.
Screening CC(C)Oc1cccc(C(=O)C2CCCN(C(=O)c3ccccn3)C2)c1 (stereo unspecified) returned Mtb FBA inh 3.0, Anthrax LF inh2 -2.0, Bead autofluor 4424, GDH-TPI counter-1 8.3, BoNT-F LC inh 5.6 and BoNT-A LC inh2 -0.1.
`O=C(CSc1ccc2nc(-c3ccccc3)cn2n1)NCC1CCCO1` (stereo unspecified) gave Mtb FBA inh 111.0*, Anthrax LF inh2 -0.9, Bead autofluor 4454, GDH-TPI counter-1 18.2, BoNT-F LC inh -3.0, BoNT-A LC inh2 -0.8, Mtb FBA inh conf active and GDH-TPI counter-2 active.
For Cc1cccc(NC(=O)Cn2c(/C=C/c3ccccc3)nc3ccccc32)c1 the results were Mtb FBA inh 32.1*, Anthrax LF inh2 -2.1, Bead autofluor 2245, GDH-TPI counter-1 7.6, BoNT-F LC inh 0.1, BoNT-A LC inh2 -0.5, Mtb FBA inh conf 42.2* and GDH-TPI counter-2 34.2*.
CCCN1C(=O)c2ccccc2NC1c1cc(OC)c(OC)c(OC)c1 (stereo unspecified) was read as Mtb FBA inh 71.0*, Anthrax LF inh2 -2.5, Bead autofluor 4769, GDH-TPI counter-1 1.9, BoNT-F LC inh 1.5, BoNT-A LC inh2 0.8, Mtb FBA inh conf 136.5* and GDH-TPI counter-2 113.8*.
COc1cc2c(N3CCOCC3)cc(O)c(CC(=O)Nc3ccccc3)c2cc1OC was read as Mtb FBA inh 30.7*, Anthrax LF inh2 -2.2, Bead autofluor 4477, GDH-TPI counter-1 2.7, BoNT-F LC inh -0.8, BoNT-A LC inh2 1.1, Mtb FBA inh conf 6.5 and GDH-TPI counter-2 -4.3.
Screening Cc1cc(C)c(S(=O)(=O)/N=C2\C=C(Nc3ccc(C(=O)O)cc3)C(=O)c3ccccc32)c(C)c1 returned Mtb FBA inh -1.8, Anthrax LF inh2 -4.7, Bead autofluor 4134, GDH-TPI counter-1 16.9, BoNT-F LC inh 0.2 and BoNT-A LC inh2 1.2.
`N#Cc1ccc(C23CC4CC(CC(C4)C2)C3)[nH]c1=O` gave Mtb FBA inh 12.7, Anthrax LF inh2 -1.2, Bead autofluor 3568, GDH-TPI counter-1 22.1, BoNT-F LC inh -1.9 and BoNT-A LC inh2 0.0.
O=C(Nc1ccc(F)cc1F)Nc1ccc(F)cc1F was read as Mtb FBA inh -2.0, Anthrax LF inh2 -3.8, Bead autofluor 2642, GDH-TPI counter-1 -4.4, BoNT-F LC inh -16.3 and BoNT-A LC inh2 -2.9.
Screening O=C1c2ccccc2NC(c2cccc(F)c2)N1Cc1ccccc1 (stereo unspecified) returned Mtb FBA inh 57.9*, Anthrax LF inh2 -11.5, Bead autofluor 3440, GDH-TPI counter-1 6.4, BoNT-F LC inh -19.7, BoNT-A LC inh2 -2.3, Mtb FBA inh conf 97.0* and GDH-TPI counter-2 81.3*.
For Cc1ccccc1N1CCN(CCCN2C(=O)CC(=C(c3ccccc3)c3ccccc3)C2=O)CC1 the results were Mtb FBA inh -1.1, Anthrax LF inh2 -3.3, Bead autofluor 3293, GDH-TPI counter-1 -2.3, BoNT-F LC inh 0.4 and BoNT-A LC inh2 0.1.
For Cc1cccc(NC(=O)CN(C)S(=O)(=O)c2cccc3nsnc23)c1C the results were Mtb FBA inh -1.5, Anthrax LF inh2 3.5, Bead autofluor 6997, GDH-TPI counter-1 3.2, BoNT-F LC inh 18.1 and BoNT-A LC inh2 0.8.
Screening COc1ccc(C)cc1N(C(=O)c1ccccc1)c1nc2ccccc2s1 returned Mtb FBA inh 0.5, Anthrax LF inh2 -1.3, Bead autofluor 2645, GDH-TPI counter-1 6.5, BoNT-F LC inh -0.8 and BoNT-A LC inh2 -0.5.
O=C(c1cccs1)N1CCCc2ccccc21 was read as Mtb FBA inh -1.1, Anthrax LF inh2 -1.7, Bead autofluor 11369, GDH-TPI counter-1 9.4, BoNT-F LC inh 1.8 and BoNT-A LC inh2 -0.5.
For COc1ccc(C2Nc3ccccc3C(=O)N2c2ccccc2)cc1COc1ccccn1 (stereo unspecified) the results were Mtb FBA inh 90.4*, Anthrax LF inh2 0.9, Bead autofluor 8779, GDH-TPI counter-1 -5.0, BoNT-F LC inh -16.8, BoNT-A LC inh2 0.0, Mtb FBA inh conf 89.7* and GDH-TPI counter-2 75.1*.
